Test results taken from publication PMC5540273 (PLoS ONE, 2017).

Key:
Settings in all cases: concentration: 1 μM, replicates: in singlicate; n = 1
EPHA4 = tested on: EPHA4
EPHA5 = tested on: EPHA5
EPHA6 = tested on: EPHA6
EPHA7 = tested on: EPHA7
EPHA8 = tested on: EPHA8
EPHB1 = tested on: EPHB1
EPHB2 = tested on: EPHB2
EPHB3 = tested on: EPHB3
EPHB4 = tested on: EPHB4
EPHB6 = tested on: EPHB6
ERBB2 = tested on: ERBB2
ERBB3 = tested on: ERBB3
ERBB4 = tested on: ERBB4
ERK1 = tested on: T1, ERK1
T1 construct: gene MAPK3

ERK2 = tested on: T2, ERK2
T2 construct: gene MAPK1

ERK3 = tested on: T3, ERK3
T3 construct: gene MAPK6

ERK4 = tested on: T4, ERK4
T4 construct: gene MAPK4

ERK5 = tested on: T5, ERK5
T5 construct: gene MAPK7

ERK8 = tested on: T6, ERK8
T6 construct: gene MAPK15

ERN1 = tested on: ERN1
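Note: KINOMEscan kinase panel screen.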

Compound	%Inh (EPHA4) [%]	%Inh (EPHA5) [%]	%Inh (EPHA6) [%]	%Inh (EPHA7) [%]	%Inh (EPHA8) [%]	%Inh (EPHB1) [%]	%Inh (EPHB2) [%]	%Inh (EPHB3) [%]	%Inh (EPHB4) [%]	%Inh (EPHB6) [%]	%Inh (ERBB2) [%]	%Inh (ERBB3) [%]	%Inh (ERBB4) [%]	%Inh (ERK1) [%]	%Inh (ERK2) [%]	%Inh (ERK3) [%]	%Inh (ERK4) [%]	%Inh (ERK5) [%]	%Inh (ERK8) [%]	%Inh (ERN1) [%]
CCn1c(-c2ccccn2)nc2cnccc21 [SB-736398]	23	0	7	0	5	0	0	12	35	0	26	14	0	11	0	14	6	5	37	0
Cn1ccc2ncnc(Oc3ccc(NC(=O)Nc4ccccc4)cc3)c21	0	0	18	0	0	0	1	22	6	35	14	10	0	0	0	0	12	9	0	2
CC1=C(C(=O)Nc2cc3cn[nH]c3cc2F)C(c2ccc(C(F)(F)F)cc2)CC(=O)N1 (stereo not shown) [GSK429286]	4	0	12	11	23	3	10	21	10	17	9	0	63	8	0	14	10	0	0	2
Cc1cccc(-c2nc(Nc3ccncc3)c3ccccc3n2)n1 [GW855857]	18	0	0	0	7	3	16	11	26	0	7	43	0	0	9	0	7	30	17	0
Cl.Oc1ccc(-c2nc(-c3ccccc3)[nH]c2-c2ccncc2)cc1 [SB-428218]	30	0	35	0	4	0	4	25	45	25	57	31	27	0	0	0	16	38	0	0
Cc1nnc(-c2ccc3occ(-c4ccc(S(C)=O)cc4)c3c2)[nH]1 (stereo not shown)	24	10	34	7	6	0	16	17	16	13	16	6	5	0	8	13	0	0	0	35
O=c1cc(N2CCOCC2)nc2n(Cc3cccc(Cl)c3Cl)ccn12 [GSK2286295]	0	0	0	3	12	13	0	11	14	24	0	0	0	0	6	0	27	0	2	0
Cc1cccc(-c2nc(Nc3cccc(C(N)=O)c3)c3ccccc3n2)n1 [GW876019]	10	0	0	3	7	9	8	15	50	0	23	50	15	0	0	22	0	0	11	17
CC(C)(C)c1ccc(C(=O)Nc2cn3cc(-c4cccnc4)ccc3n2)cc1	25	13	29	4	8	19	4	26	16	28	34	0	1	0	18	14	23	20	16	12
Cc1csc(-c2nc(Nc3ccncc3)c3ccccc3n2)n1 [GW869640]	8	13	6	6	5	7	0	9	0	28	36	40	0	13	17	4	0	0	32	27
O=C(O)COc1ncnc2cc(-c3ccc4[nH]ncc4c3)sc12	0	42	4	0	0	0	0	0	7	47	0	0	15	0	24	0	0	1	3	15
Cc1ccc(C(=O)Nc2ccc(Nc3ccnc4cc(-c5ccccn5)ccc34)cc2O)cc1.Cl [GW440146]	0	0	0	4	10	5	14	0	0	48	38	0	31	5	0	0	10	0	0	0
Cn1cncc1-c1ccc2ncnc(Nc3ccc(OCc4ccccc4)cc3)c2c1 [GW320571]	13	2	19	1	12	6	0	23	8	3	99.4	43	61	13	10	0	0	0	25	0
CC(=O)Nc1nc2cnc(Nc3cc(NC(=O)c4cccc(CCC#N)c4)ccc3C)nc2s1	16	6	27	10	16	6	24	14	19	45	6	7	14	0	21	4	3	3	0	0
Cc1cc(NCC(c2ccccc2)c2ccccc2)nc(NCc2ccc(C(F)(F)F)cc2)n1 [GW497681]	0	0	0	7	6	0	0	0	7	8	21	1	27	0	0	0	5	0	0	0
COc1cccc(NC(=O)NC2CCN(c3ccnc(Nc4ccc(F)cc4)n3)C2)c1 (stereo not shown) [GSK1379721]	0	0	0	0	3	17	0	0	0	33	28	0	7	0	0	0	21	0	0	19
CCCc1ccc(S(=O)(=O)NC2CCN(c3ccnc(Nc4ccc(F)cc4)n3)C2)cc1 (stereo not shown) [GSK1379715]	13	0	6	2	23	0	6	15	15	2	7	1	25	0	18	0	13	0	15	0
COC(=O)c1c(-c2ccccc2)c2cc(OC)ccc2c(=O)n1Cc1ccccc1	35	1	43	0	1	0	23	35	27	0	9	11	0	0	17	0	14	13	0	17
Nc1ncnc2[nH]c(-c3ccccc3)nc12 [AH5015]	23	0	8	29	25	0	8	16	19	25	14	0	0	4	0	0	0	0	31	12
Cc1ccc(NC(=O)Nc2cccc(Cl)c2)cc1-c1ccc(C(=O)Nc2ccncc2)cc1 [GSK1398468]	18	0	11	3	38	26	15	4	19	0	24	0	7	0	0	7	3	0	0	0
Cl.NC(=O)c1cccc(Nc2nccc(Nc3ccc(Oc4cccc(Cl)c4)c(Cl)c3)n2)c1 [GW659008]	3	0	0	3	19	0	0	0	16	68	79	82	55	3	0	15	0	61	0	19
COc1ccc(CNC(=O)NC2CCN(c3ccnc(Nc4cc(OC)c(OC)c(OC)c4)n3)C2)cc1 (stereo not shown) [GSK1379748]	3	0	0	0	8	20	0	0	0	91.8	0	27	9	0	0	0	0	0	0	0
CS(=O)(=O)c1ccc(-c2c(-c3ncn[nH]3)sc(N3CCOCC3)c2C#N)cc1	27	27	32	0	0	6	0	36	42	17	41	13	12	0	37	25	12	0	10	21
CCn1c(-c2cccnc2O)nc2cnccc21 [SB-736715]	0	0	0	0	0	0	6	0	0	0	9	0	25	0	0	0	0	0	0	0
Fc1cc(Cl)ccc1Nc1ccnc2cc(-c3ccc(CN4CCCCC4)o3)ccc12 [GW560116]	0	0	24	0	30	12	10	0	12	51	1	31	4	0	0	0	8	0	0	0
C[C@@H]1CCCCN1c1cc(-c2ccc3c(N)n[nH]c3c2)nc(N)n1 [GSK2258759]	2	0	1	0	3	12	0	7	15	14	18	0	12	8	0	5	0	0	0	0
COc1cc(Nc2nccc(N3CCC(NC(=O)Nc4cc(C)ccc4C)C3)n2)cc(OC)c1OC (stereo not shown) [GSK1379762]	26	0	18	25	33	12	0	16	4	89	11	0	0	9	0	5	4	0	41	15
COc1cc2ncnc(Nc3ccc4nc(-c5ccccc5)[nH]c4c3)c2cc1OC.Cl [GW282450]	0	0	0	0	0	38	1	3	22	18	23	0	33	0	0	0	0	0	0	4
CN(C)CCN(C)C(=O)c1cc(-c2ccncc2)c(-c2ccc(Cl)c(O)c2)o1.Cl.Cl [SB-710397]	6	0	8	13	16	8	12	11	5	5	53	26	33	2	0	0	0	0	0	0
